Laboratory results: article PMC5540273 (PLoS ONE, 2017)

Assays:
Conditions in all cases: concentration: 1 μM, replicates: in singlicate; n = 1
LYN = test system: LYN
LZK = test system: T1, LZK
T1 construct: gene MAP3K13

MAK = test system: MAK
MAP3K15 = test system: MAP3K15
MAP3K1 = test system: MAP3K1
MAP3K2 = test system: MAP3K2
MAP3K3 = test system: MAP3K3
MAP3K4 = test system: MAP3K4
MAP4K2 = test system: MAP4K2
MAP4K3 = test system: MAP4K3
MAP4K4 = test system: MAP4K4
MAP4K5 = test system: MAP4K5
MAPKAPK2 = test system: MAPKAPK2
MAPKAPK5 = test system: MAPKAPK5
MARK1 = test system: MARK1
MARK2 = test system: MARK2
MARK3 = test system: MARK3
MARK4 = test system: MARK4
MAST1 = test system: MAST1
MEK1 = test system: T2, MEK1
T2 construct: gene MAP2K1
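Further: KINOMEscan kinase panel screen.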

Row | SMILES | %Inh (LYN) [%] | %Inh (LZK) [%] | %Inh (MAK) [%] | %Inh (MAP3K15) [%] | %Inh (MAP3K1) [%] | %Inh (MAP3K2) [%] | %Inh (MAP3K3) [%] | %Inh (MAP3K4) [%] | %Inh (MAP4K2) [%] | %Inh (MAP4K3) [%] | %Inh (MAP4K4) [%] | %Inh (MAP4K5) [%] | %Inh (MAPKAPK2) [%] | %Inh (MAPKAPK5) [%] | %Inh (MARK1) [%] | %Inh (MARK2) [%] | %Inh (MARK3) [%] | %Inh (MARK4) [%] | %Inh (MAST1) [%] | %Inh (MEK1) [%]
1 | Fc1cc(Cl)ccc1Nc1ccnc2cc(-c3ccc(CN4CCCCC4)o3)ccc12 [GW560116] | 0 | 7 | 52 | 0 | 0 | 0 | 0 | 0 | 0 | 0 | 0 | 0 | 0 | 0 | 0 | 0 | 0 | 0 | 43 | 4
2 | COc1ccc(Nc2nccc(NCCNC(=O)Nc3ccccc3F)n2)cc1 [GSK1379901] | 0 | 7 | 19 | 0 | 1 | 5 | 0 | 52 | 0 | 0 | 0 | 0 | 25 | 0 | 0 | 0 | 0 | 11 | 0 | 0
3 | O=C(Nc1n[nH]c2nc(-c3nccs3)c(Br)cc12)C1CCCC1 [SB-742609] | 0 | 0 | 75 | 6 | 15 | 5 | 0 | 28 | 0 | 0 | 2 | 4 | 22 | 0 | 0 | 0 | 0 | 0 | 0 | 0
4 | CCn1c(-c2ccccn2)nc2cnccc21 [SB-736398] | 0 | 11 | 11 | 2 | 8 | 3 | 0 | 19 | 0 | 0 | 0 | 1 | 21 | 0 | 0 | 0 | 3 | 8 | 47 | 0
5 | CC(C)(C)c1ccc(C(=O)Nc2cn3cc(-c4cccnc4)ccc3n2)cc1 | 16 | 0 | 46 | 46 | 1 | 9 | 26 | 17 | 0 | 5 | 15 | 0 | 0 | 0 | 36 | 27 | 0 | 38 | 0 | 3
6 | Cc1ccc(NC(=O)Nc2cccc(Cl)c2)cc1-c1ccc(C(=O)Nc2ccncc2)cc1 [GSK1398468] | 0 | 0 | 19 | 0 | 0 | 0 | 0 | 7 | 0 | 0 | 0 | 0 | 0 | 0 | 26 | 0 | 0 | 12 | 0 | 100
7 | Fc1cc(Cl)ccc1Nc1ccnc2cc(I)ccc12 [GW551191] | 14 | 0 | 40 | 0 | 7 | 0 | 0 | 0 | 0 | 0 | 28 | 0 | 19 | 0 | 0 | 0 | 11 | 0 | 0 | 0
8 | O=C(Nc1ccccc1)Nc1cccc(Oc2ccc3nccn3n2)c1 | 0 | 0 | 27 | 0 | 0 | 0 | 0 | 4 | 0 | 9 | 0 | 0 | 0 | 0 | 2 | 39 | 0 | 9 | 0 | 0
9 | Cc1cccc(-c2nc(Nc3ccc4[nH]ncc4c3)c3ccccc3n2)n1 [GW857175] | 17 | 10 | 0 | 0 | 38 | 36 | 0 | 14 | 39 | 0 | 0 | 0 | 0 | 28 | 16 | 0 | 0 | 0 | 1 | 25
10 | Cn1ccc2ncnc(Oc3cccc(C(=O)Nc4ccccc4)c3)c21 | 9 | 0 | 8 | 0 | 0 | 11 | 0 | 0 | 2 | 15 | 8 | 0 | 0 | 12 | 13 | 0 | 0 | 6 | 35 | 1
11 | Cc1ccccc1-n1cnc2c(N)ncnc21 [SKF-97510] | 0 | 0 | 0 | 0 | 0 | 0 | 0 | 0 | 0 | 0 | 0 | 0 | 0 | 0 | 0 | 0 | 0 | 0 | 12 | 0
